# In the library only some 0.55% were active in any assay of this set; here they are far more common.
# Glioma ERSR ind: qHTS for Inducers of the Endoplasmic Reticulum Stress Response (ERSR) in Human Glioma: qHTS; U87-MG GRP78 promoter luciferase reporter, 16 h; Potency, µM, for inactives: at the highest dose activation, usual class: activators; hit rate 0.02% among 420,000; note: potency is the fitted concentration of half-maximal effect; series mostly up to about 76 µM; % of control where 0% means no effect; nearly all actives have a fitted effect of over 35% in size
#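 ERSR induction read as luciferase luminescence (Bright-Glo, 10 min at room temperature) in stably transfected human U87-MG glioma cells exposed to compounds for 16 h, using GRP78 as sensor.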
# LDHA block: qHTS assay for inhibitors of human lactate dehydrogenase | L-lactate dehydrogenase A chain (Homo sapiens), P00338 | AID 1347041, 2019 | activity change, % (values are at about 110 or 230 µM) | purified LDHA, NADH/diaphorase-resazurin fluorescence; stronger effect = lower value | hit rate 0.15% among 480,000; in the data active = activity change below about -30%; inconclusive = mostly about -25% to -30%;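 note: plate controls were DMSO wells for no effect and wells without enzyme for full effect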
#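 LDH5 2 nM; NADH 0.06 mM, pyruvate 0.2 mM; 200 mM Tris pH 7.4, EDTA, Tween-20; 5 min RT. Detection: diaphorase 0.133 mg/mL + resazurin 37 µM, fluorescence ex540/em590 at 0 and 20 min; normalized to enzyme-free and DMSO wells.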
# TCR activator: Activators of T cell receptors: qHTS campaign | primary human leukocytes, anti-CD3, IL-2 HTRF, 48 h | Potency, µM (top dose mostly 9.22 µM), for the others: at the top dose activation of IL-2 secretion, actives largely listed as activators | 330,000 tested, under 10 active | AID 504894, 2011; note: % of control where 0% means no effect
#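 HTRF read-out of IL-2 secretion: europium cryptate donor excited at 320nm, d2 acceptor emission at 665nm. Cells were primary human leukocytes incubated 48 hr with compounds and a-CD3 beads, supplying TCR signal only.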
# TSHR antag: Antagonists of the Thyroid Stimulating Hormone Receptor: HTS campaign | AID 504810, 2011 | Thyrotropin receptor (Homo sapiens), P16473 | hit rate 0.2% among 330,000 | TSHR-expressing cells, TSH-stimulated cAMP HTRF, 2 h; stronger effect = lower value | activity change, negative = inhibition, % at 11.5 µM;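 active = activity change below a set negative limit, meaning inhibition stronger than a set level, cut at about -70% in these data; inconclusive = activity change between two set negative limits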; note: % is set by controls: 0 for no effect and ±100 for the full control effect
#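 Antagonism was scored as loss of TSH-driven cAMP in TSHR cells, stimulated with 4nM TSH (EC80) for 2 hours at 37 deg C and detected by homogeneous HTRF competition immunoassay.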
# RGS4 inhibitor: Inhibitors of Regulator of G Protein Signaling (RGS) 4: qHTS. Regulator of G-protein signaling 4 (Homo sapiens), P49798. Transcreener GDP fluorescence polarization, RGS4-accelerated GTP hydrolysis. Potency, µM (top dose mostly 114 µM), without a hit: at the highest dose activity change, negative = inhibition, hits mostly inhibitors. hit rate 0.039% among 390,000. AID 504845, 2011; note: potency is the fitted concentration of half-maximal effect; % is set by controls: 0 for no effect and ±100 for the full control effect; nearly all actives have a fitted effect of over 75% in size
# Target sequence (P49798 whole entry, looked up): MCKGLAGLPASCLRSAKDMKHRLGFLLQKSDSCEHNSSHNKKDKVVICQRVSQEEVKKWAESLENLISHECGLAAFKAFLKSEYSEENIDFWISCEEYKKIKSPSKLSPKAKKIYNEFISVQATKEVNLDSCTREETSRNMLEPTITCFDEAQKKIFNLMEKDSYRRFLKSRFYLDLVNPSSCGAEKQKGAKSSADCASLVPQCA
#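 MLSMR compounds (23 nl, pin-transferred) preincubated 10 min at room temperature with a 500nM (2x) first reagent, then RGS4 at 900nM (2x) plus Transcreener GDP mix added; fluorescence polarization (620/688 nm) read before and after 90 min at 30 °C.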
# Akt phos inh: HTS Assay for Inhibitors of Akt Phophorylation: Primary Screen; Neuro2A IGF-stimulated pAkt S473 HTRF, 20 min; stronger effect = lower value; activity change, % for hits at 50 µM; hit rate 0.32% among 360,000; in the data active = activity change below about -80%; inconclusive = mostly about -51% to -80%; note: % is set by controls: 0 for no effect and ±100 for the full control effect
#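 Neuro2A cells in DMEM with 0.5% FBS, overnight at 37 deg C, given compound at single 50 µM final, then IGF (6 nM final) for 20 min at 37 deg C. Lysed; phospho-Akt Ser473 by HTRF after 24 h, 665/615 ratio.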
# An asterisk follows results filed as active; i = inactive; ? = inconclusive; / = no result shown; ! = not confirmed by another sample; [ ] = another dose, or the depositor's remark. Unless noted, calls come from the whole dose curve; as a rule, active = well fitted curve in the direction sought with a large enough effect; inconclusive = small, poorly fitted or top-dose-only effect, or another doubt; inactive = no such curve, though single readings can be large; an effect the other way counts as inactive or inconclusive.
SMILES,Glioma ERSR ind,LDHA block,TCR activator,TSHR antag,RGS4 inhibitor,Akt phos inh
COc1ccc2cc(C(=O)NCCCN(C)C)[nH]c2c1,/,-2.4,/,/,/,/
COc1cc2cc(C(=O)NCC(=O)Nc3nccs3)n(C)c2c(OC)c1OC,/,16.0,/,/,/,/
Cn1c(C(=O)N2CCOCC2)cnc1Sc1ncc(C(F)(F)F)cc1Cl,-4.3%,-6.7,-0.4%,1.5,0.5%,-113.7%*
COc1ccc(CCNc2nc(-c3cc(OC)c(OC)c(OC)c3)cs2)cc1OC,/,16.4,/,/,/,/
OCC1O[C@H]([S-])[C@H](O)[C@@H](O)[C@@H]1O.[Au+] (stereo not given in full),-4.4%,/,/,-17.8,0.597µM*,/
O=c1[nH]c(CN2CCN(CCO)CC2)nc2ccccc12,-0.2%,-3.6,-1.5%[46.1 µM],-5.6,15.9%,/
O=C1NC(=O)/C(=C/c2ccc(-c3ccc(F)cc3O)o2)S1,-3.2%,/,/,-14.4,21.2µM*,/
O=c1ccn(C2OC(COP(=O)(O)OP(=O)(O)OP(=O)(O)O)C(O)C2O)c(=O)[nH]1 (stereo not given),-0.5%,/,/,/,/,/
C=CCn1c(NCCCOC)nc2c1c(=O)[nH]c(=O)n2C,/,-34.5*,/,/,/,/
O=c1c2ccccc2sn1-c1ccccc1F,-10.3%,-51.5*,/,/,/,i
CCCCc1c(CCC)c(=N)c2ccccc2n1C,-4.0%,-37.3*,14.8%,-3.8,-22.8%,i
N#Cc1nc(-c2ccccc2Cl)oc1N1CCOCC1,2.6%,-32.4*!,-8.1%,6.4,17.3%,i
CCOc1ccc(C2NC(=O)NC(CN3CCN(C(=O)OC(C)(C)C)CC3)=C2C(=O)OC)cc1 (stereo not given),/,2.5,/,/,/,/
O=C(O)CN1C(=O)C=CC1=O,-2.9%,-7.4,/,/,/,i
O=C(O)c1ccccc1-c1ncc(-c2ccccc2F)o1,/,-1.3,/,/,/,/
O=C(O)C=Cc1ccc(Cn2ccnc2)cc1,-1.3%,/,/,/,2.67µM*,/
C[n+]1cccc(Br)c1,-2.0%,1.1,/,/,/,/
Cc1cc(C)c(C#N)c(SCCS(=O)(=O)c2ccc(Cl)cc2)n1,-4.7%,-7.7,1.6%,-0.9,25.9%,i
O=CC1=Cc2c(ccc3ccccc23)OC1,/,16.7,/,/,/,/
COc1cc(/C=C/C(=O)c2cc3ccccc3o2)ccc1OC(C)C,/,12.6,/,/,/,/
O=c1c2ccccc2sn1-c1cccc(Cl)c1,-5.2%,-11.5,/,/,/,i
C=CCn1c(NCCN(C)C)nc2c1c(=O)[nH]c(=O)n2C,/,-12.4,/,/,/,/
Oc1ccc(N2CCN(c3nc(-c4cccnc4)nc4ccccc34)CC2)cc1,/,7.8,/,/,/,/
COC(=O)COc1ccc2c(=O)c(-c3ccc4c(c3)OCCO4)coc2c1,/,1.3,/,/,/,/
N#C/C(=C/c1ccccc1OC(F)(F)F)c1ccccn1,/,-2.8,/,/,/,/
SMILES,Glioma ERSR ind,LDHA block,TCR activator,TSHR antag,RGS4 inhibitor,Akt phos inh
O=C(Cc1n[nH]c(=O)c2ccccc12)Nc1ccc(-c2nnc3n2CCCCC3)cc1,0.2%,-1.2,-11.9%,4.7,5.2%,-109.7%*
O=C(CCNC(=O)Cn1cnc2ccccc2c1=O)NCC1COc2ccccc2O1 (stereo not given),-5.3%,-5.3,4.2%,6.1,-48.7%[11.4 µM],-107.0%*
CCOC(=O)c1cnc2c(OC)cccc2c1N1CCN(c2ccc(OC)cc2)CC1,-7.2%,3.5,3.4%,2.1,-19.3%[11.4 µM],-127.6%*
CCCN(CCC)Cc1c(C)[nH]c2ccc(Br)cc2c1=O,/,-30.7*,/,/,/,/
CCOC(=O)N1CCN(C(=O)Cc2ccc(-n3c(=O)[nH]c4ccccc4c3=O)cc2)CC1,-3.4%,-4.5,-85.3%,-5.0,-10.3%,-109.0%*
NS(=O)(=O)c1ccc(CCNC(=O)c2ccc(Cl)s2)cc1,-2.9%,-1.4,-5.5%,3.8,21.4%,i
S=c1[nH]nc(COc2ccccc2)n1C1CCCCC1,-4.2%,-3.2,8.6%,-13.2,-30.2%,-100.6%*
COc1ccc(CCNc2nc(C)nc3c2oc2ccccc23)cc1OC,-12.4%,-2.5,-24.3%,?,-11.3%,i
Cc1cc(OCCOCCN(C)C)ccc1Cl,0.2%,-6.5,-1.1%[46.1 µM],3.6,-13.9%,i
CCC(C)(C)c1ccc(OCC(O)CNCc2ccccc2)c(C(C)(C)CC)c1 (stereo not given),/,24.9,/,/,/,/
Cc1cccc(C(=O)NNC(=O)C(=O)NC(C)(C)C)c1,2.7%,-3.7,4.0%,19.0,-21.6%,i
O=C(c1cccc(F)c1)N1CCC[C@@]2(CCN(C(c3ccccc3)c3ccccc3)C2)C1,12.6µM*,/,/,/,/,/
CC1(C(=O)O)CC(C)(C(=O)O)CC(C)(C(=O)O)C1 (stereo not given),-4.1%,-5.2,-9.4%,7.1,41.5%,-119.1%*
O=C(c1cnccn1)N1CCC2(CC1)CN(C(c1ccccc1)c1ccccc1)C2,-0.1%,/,/,/,/,/
COc1cc2ccccc2cc1C(=O)Nc1ccccc1SCC(N)=O,/,0.2,/,/,/,/
CCS(=O)(=O)c1nc(-c2ccc(F)cc2)cc(C(F)(F)F)n1,/,4.2,/,/,/,/
NS(=O)(=O)c1ccc(CCNC(=O)c2cc3ccccc3s2)cc1,0.5%,-7.8,-5.9%,-102.5*,-31.2%,i
Cc1cnc(Nc2nc3ccccc3o2)nc1C(=O)Nc1cccc(C(F)(F)F)c1,?,-3.8,-1.5%,1.3,-0.5%,-94.5%*
Cc1ccc(-c2nc(SCC(=O)N3CCCc4ccccc43)n3[nH]c(=O)cc3n2)cc1,/,4.1,/,/,/,/
O=C(CSc1nnc(C2CC2)n1C1CC1)c1ccc(F)cc1,1.8%,-0.9,0.2%,-14.2,20.6%,i
CCN(CC)C(=O)CSc1n[nH]c(=O)n1CCc1ccccc1,-0.5%,-4.6,0.8%,4.2,-10.7%,i
CC(=O)c1c(C)[nH]c(C(=O)OCC(=O)Nc2cc(Cl)ccc2[N+](=O)[O-])c1C,-3.5%,-3.1,4.3%[46.1 µM],-76.6*,-1.8%,i
Cc1ccc(/C=C/C(=O)OC(C)C(=O)c2ccc(C)c(C)c2)o1 (stereo not given),/,0.0,/,/,/,/
CCOC(=O)c1ccc(NC(=O)CCc2nc(-c3ccccc3)no2)cc1,-1.7%,6.4,-3.3%,-17.7,-14.7%,-100.9%*
